# Data from PubChem BioAssay.
# A number with no mark means an inactive call. For some of these results: Measured potencies and affinities stand elsewhere. Active and inactive are the calls of the source. Unless noted, the rule behind the calls is not given here.
# Key:
# [1] = antimalarial activity against Dd2 strain (AID 2302;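 active = growth inhibition above 50% at the single 2 µM test dose, taken to imply half-maximal potency below 2 µM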;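 note: 0% = DMSO untreated growth and 100% = chloroquine plus artemisinin killed control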); conditions: P. falciparum Dd2 in RBCs, LDH growth readout, 72 h; at 2 µM; stronger effect = higher value
# [2] = HepG2 cytotoxicity, primary screen, cytotoxicity control for P. falciparum antimalarial project, cell-based, ATP luminescence (AID 2303;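 active = inhibition above 50%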;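 note: 0% = DMSO wells and 100% = digitonin-killed cells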); conditions: HepG2 viability, 24-48 h, at 10 µM, stronger effect = higher value
# [3] = target: L-lactate dehydrogenase (Plasmodium falciparum (isolate CDC / Honduras)) (UniProt Q27743); assay: PfLDH activity inhibition – cell lysate, 3D7 strain, counter-screen for P. falciparum growth inhibition project (AID 2304);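 note: 0% = vehicle and 100% = reference inhibitor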; conditions: P. falciparum 3D7 crude extract, LDH APAD/NBT absorbance; at 2 µM; stronger effect = higher value
# [4] = inhibition of 3D7 malaria parasite growth – strain 3D7 (AID 2306);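 note: 0% = DMSO wells and 100% = chloroquine plus artemisinin control wells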; conditions: P. falciparum 3D7 erythrocytic growth, LDH absorbance, 72 h; at 2 µM; stronger effect = higher value
# [5] = target: Calcium-dependent protein kinase 1 (Plasmodium falciparum (isolate 3D7)) (UniProt P62344); assay: PfCDPK1 kinase inhibitors, biochemical, TCAMS library (AID 1159585; cut-off not given, nearly all actives have IC50 up to about 0.98 µM;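 note: inhibitors leave more ATP so luminescence rises with inhibition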); conditions: recombinant PfCDPK1, Kinase-Glo ATP depletion luminescence
# [6] = target: Plasmodium falciparum protein kinase 6 (PK6, PF3D7_1337100) (UniProt Q8IDW1); assay: PfPK6 kinase inhibitors, biochemical, TCAMS library (AID 1159586); conditions: recombinant PfPK6, Kinase-Glo ATP depletion luminescence
# [7] = target: Protein kinase 7 (PK7), Plasmodium falciparum 3D7 (PF3D7_0213400) (UniProt Q7YTF7); assay: inhibition of Plasmodium PK7 catalytic activity – biochemical, TCAMS antimalarial set, Kinase-Glo luminescence (AID 1159587); conditions: recombinant PfPK7, Kinase-Glo ATP depletion luminescence
# [8] = target: Calcium-dependent protein kinase 4 (Plasmodium falciparum (isolate 3D7)) (UniProt Q8IBS5); assay: PfCDPK4 kinase inhibitors, biochemical, TCAMS library (AID 1159588; cut-off not given, nearly all actives have IC50 up to about 0.91 µM); conditions: recombinant PfCDPK4, Kinase-Glo ATP depletion luminescence
# Sequence of Calcium-dependent protein kinase 4 (Plasmodium falciparum (isolate 3D7)) (Q8IBS5 whole entry, looked up): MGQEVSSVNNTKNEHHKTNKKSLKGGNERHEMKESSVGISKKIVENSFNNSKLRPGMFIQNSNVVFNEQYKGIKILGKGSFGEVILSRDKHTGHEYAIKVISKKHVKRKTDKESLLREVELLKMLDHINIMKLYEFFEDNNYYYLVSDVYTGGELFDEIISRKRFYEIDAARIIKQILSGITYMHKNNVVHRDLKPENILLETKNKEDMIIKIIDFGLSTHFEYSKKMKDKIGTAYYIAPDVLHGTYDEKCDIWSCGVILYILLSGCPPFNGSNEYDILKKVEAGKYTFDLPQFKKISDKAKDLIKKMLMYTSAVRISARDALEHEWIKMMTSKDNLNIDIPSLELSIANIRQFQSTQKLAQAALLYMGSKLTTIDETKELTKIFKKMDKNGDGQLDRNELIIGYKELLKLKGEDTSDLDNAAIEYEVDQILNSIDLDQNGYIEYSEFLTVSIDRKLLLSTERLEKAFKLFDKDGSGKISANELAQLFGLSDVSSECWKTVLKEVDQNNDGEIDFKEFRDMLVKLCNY
# Sequence of Calcium-dependent protein kinase 1 (Plasmodium falciparum (isolate 3D7)) (P62344 whole entry, looked up): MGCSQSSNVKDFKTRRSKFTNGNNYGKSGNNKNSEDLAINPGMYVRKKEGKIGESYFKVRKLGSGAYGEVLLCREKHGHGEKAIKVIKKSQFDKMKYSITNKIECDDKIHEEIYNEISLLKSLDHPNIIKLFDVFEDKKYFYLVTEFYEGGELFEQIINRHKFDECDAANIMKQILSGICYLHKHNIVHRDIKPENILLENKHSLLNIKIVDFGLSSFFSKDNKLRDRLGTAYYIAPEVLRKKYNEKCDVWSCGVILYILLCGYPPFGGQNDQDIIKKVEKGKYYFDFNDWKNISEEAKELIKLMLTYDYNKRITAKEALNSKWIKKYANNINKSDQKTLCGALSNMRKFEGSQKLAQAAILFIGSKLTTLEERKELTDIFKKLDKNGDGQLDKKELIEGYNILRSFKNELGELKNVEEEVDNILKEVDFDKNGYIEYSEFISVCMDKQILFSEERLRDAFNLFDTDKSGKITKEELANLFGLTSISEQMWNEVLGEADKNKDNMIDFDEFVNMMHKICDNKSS
# Sequence of L-lactate dehydrogenase (Plasmodium falciparum (isolate CDC / Honduras)) (Q27743 whole entry, looked up): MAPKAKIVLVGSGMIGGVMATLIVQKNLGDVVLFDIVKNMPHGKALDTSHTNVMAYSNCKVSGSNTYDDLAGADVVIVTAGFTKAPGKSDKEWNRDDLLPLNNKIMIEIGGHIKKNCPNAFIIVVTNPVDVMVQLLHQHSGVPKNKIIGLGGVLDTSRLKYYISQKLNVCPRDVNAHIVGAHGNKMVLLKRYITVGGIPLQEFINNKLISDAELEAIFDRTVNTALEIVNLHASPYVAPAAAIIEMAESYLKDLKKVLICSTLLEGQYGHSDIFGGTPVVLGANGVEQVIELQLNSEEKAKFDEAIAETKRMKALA
# Sequence of Plasmodium falciparum protein kinase 6 (PK6, PF3D7_1337100) (Q8IDW1 1-305): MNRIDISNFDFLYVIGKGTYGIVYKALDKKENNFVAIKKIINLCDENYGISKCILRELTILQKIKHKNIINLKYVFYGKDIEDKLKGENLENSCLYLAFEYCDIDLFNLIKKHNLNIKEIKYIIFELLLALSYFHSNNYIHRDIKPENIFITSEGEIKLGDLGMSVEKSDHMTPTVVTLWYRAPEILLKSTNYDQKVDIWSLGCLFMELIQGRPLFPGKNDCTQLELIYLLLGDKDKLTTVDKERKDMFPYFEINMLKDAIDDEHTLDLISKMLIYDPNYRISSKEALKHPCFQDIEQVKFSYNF
# Sequence of Protein kinase 7 (PK7), Plasmodium falciparum 3D7 (PF3D7_0213400) (Q7YTF7 1-343): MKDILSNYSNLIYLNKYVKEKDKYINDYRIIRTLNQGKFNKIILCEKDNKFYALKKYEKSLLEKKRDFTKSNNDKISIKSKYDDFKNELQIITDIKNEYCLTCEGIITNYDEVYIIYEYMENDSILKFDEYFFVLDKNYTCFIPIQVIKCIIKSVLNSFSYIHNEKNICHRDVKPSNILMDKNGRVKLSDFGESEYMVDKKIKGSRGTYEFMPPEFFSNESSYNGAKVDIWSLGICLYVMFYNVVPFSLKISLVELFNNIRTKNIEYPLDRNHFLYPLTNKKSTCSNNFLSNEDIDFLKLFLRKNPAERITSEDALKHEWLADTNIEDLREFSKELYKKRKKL
Compound,growth inhibition [1],inhibition [2],inhibition [3] [%],growth inhibition [4],outcome [5],outcome [6],outcome [7],outcome [8]
Cc1cc(-c2nc3ccc(C(=O)NCc4ccccc4)cc3n2C2CCN(C(=O)c3ccc(-c4ccccc4)cc3)CC2)ccn1,97% (active),36%,1,95% (active),inactive,inactive,inactive,inactive
Cc1cccc2[nH]c(-c3cccc(-c4ccc(NC(=O)C5CC(=O)Nc6ccccc65)cc4)c3)nc12 (stereo not given),56% (active),15%,3,87% (active),inactive,inactive,inactive,inactive
COc1ccc(Oc2cnc(N)nc2N)c(C(C)C)c1,-2%,58% (active),4,97% (active),inactive,inactive,inactive,inactive
Cc1ccc(NC(=O)c2ccc(CN3CCCN(Cc4cccc(O)c4)CC3)cc2)cc1C,25%,33%,4,98% (active),inactive,inactive,inactive,inactive
CC(=O)Nc1cc(C(=O)Nc2cccc(-c3cccc(-c4nc5ccc(C(F)(F)F)cc5[nH]4)c3)c2)ccc1C,43%,56% (active),-4,97% (active),inactive,inactive,inactive,inactive
CO/C(=C\C=C\c1cc2cc(Cl)c(Cl)cc2[nH]1)C(=O)NCCCN1CCN(Cc2ccccc2)CC1,65% (active),45%,-2,94% (active),inactive,inactive,inactive,inactive
CC(=O)Nc1ccc(OCCN(Cc2ccccc2OC(F)(F)F)c2ccc(C(F)(F)F)c(C#N)c2)c(Cl)c1,96% (active),8%,5,96% (active),inactive,inactive,inactive,inactive
CCNc1cc(C(=O)N[C@@H](Cc2ccccc2)[C@H](O)CN[C@H](C)C(C)(C)C)cc(N2CCCCS2(=O)=O)c1,41%,4%,-2,95% (active),inactive,inactive,inactive,inactive
O=C(Nc1cc(F)cc(F)c1)N[C@H]1CCN(CCCCCNC(=O)[C@@H]2C[C@H]2c2ccc(Cl)c(Cl)c2)C1,-4%,24%,-3,88% (active),inactive,inactive,inactive,inactive
Cn1c(=N)cc(-c2ccc(Br)cc2)c2c(=O)[nH]c(N)nc21,57% (active),5%,1,80% (active),inactive,inactive,inactive,inactive
COc1ccc2ncc(F)c(CCN3C[C@@H]4CCC[C@]4(CNCc4ccc5c(n4)NC(=O)CS5)C3)c2n1,28%,18%,2,87% (active),inactive,inactive,inactive,inactive
CCCN(CCC)CCOc1ccc(C(O)(C#CC(O)(c2ccc(OCCN(CCC)CCC)cc2)c2cccc(Cl)c2)c2cccc(Cl)c2)cc1 (stereo not given),98% (active),100% (active),6,101% (active),inactive,inactive,inactive,inactive
Oc1cccc(CCNCCCCCCNCCc2ccc(Cl)cc2)c1,-3%,23%,-1,96% (active),inactive,inactive,inactive,inactive
COc1ccc(-c2nonc2NC(=O)c2ccc(C(C)(C)C)cc2)cc1OC,73% (active),-3%,-2,99% (active),inactive,inactive,inactive,inactive
Cc1nc(N)nc(N)c1OCc1cccc2c1ccc1ccccc12,16%,54% (active),1,95% (active),inactive,inactive,inactive,inactive
CCc1c(C)c2ccc3c(c2oc1=O)CN(CCc1ccc(F)cc1)CO3,85% (active),0%,-2,94% (active),inactive,inactive,inactive,inactive
COc1ccc(C(=O)Nc2nonc2-c2ccc(OC)c(OC)c2)cc1Cl,97% (active),6%,0,97% (active),inactive,inactive,inactive,inactive
O=C(Nc1cccc(-c2ccc(-c3nc4ccc(F)cc4[nH]3)cc2)c1)Nc1ccc(Cl)c(Cl)c1,49%,79% (active),3,100% (active),inactive,inactive,inactive,inactive
CCCCCCCN1CC[C@@H](C[C@H](N)Cc2ccnc3ccc(OC)cc23)[C@@H](CC)C1,51% (active),33%,-2,91% (active),inactive,inactive,inactive,inactive
O=C(Nc1ccc(Cl)c(Cl)c1)Nc1ccc2nccc(N3CCNCC3)c2c1,62% (active),18%,-6,99% (active),inactive,inactive,inactive,inactive
